Results as given in the supplement of paper PMC10849652.
The full data set covers some 8,800 targets. This sample favours those with a hit. About 0.5% of all pairs of compound and target were hits. Values without a mark were called inactive.

What was measured:
Assay in all cases: log2 fold change, soluble protein after heating vs DMSO (PISA); higher = thermal stabilisation; K562 lysate, 10 uM; active = over 0.2 and 3.5 SD of the protein, either way, in both replicates (recomputed)
vemurafenib = compound: CCCS(=O)(=O)Nc1ccc(F)c(C(=O)c2c[nH]c3ncc(-c4ccc(Cl)cc4)cc23)c1F [vemurafenib]
Summary of the method: (§1)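 K562 pellets were dounce-homogenised in PBS pH 7.4 containing 1 mM MgCl2, and the crude extract, at 1 mg/mL protein, was exposed to 10 μM compound for 30 min. Aliquots were heated for 3 min across 48°C-58°C, pooled, brought to 0.5% NP-40 at 4°C and spun at 21,000xg for 90 min, with the supernatant taken as soluble protein. TMTpro 16plex LC-MS/MS with equalised channel sums quantified that protein. Values are log-two fold changes in thermal stability relative to solvent controls, taken from duplicates.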

[1] = compound: CCCS(=O)(=O)Nc1ccc(F)c(C(=O)c2c[nH]c3ncc(Cl)cc23)c1F
Summary of the method: as §1

barasertib = compound: CCN(CCCOc1ccc2c(Nc3cc(CC(=O)Nc4cccc(F)c4)[nH]n3)ncnc2c1)CCOP(=O)(O)O [barasertib]
Summary of the method: as §1

[2] = compound: CC[C@@H]1C(=O)N(C)c2cnc(Nc3ccc(C(=O)NC4CCN(C)CC4)cc3OC)nc2N1C1CCCC1
Summary of the method: as §1

volasertib = compound: CC[C@@H]1C(=O)N(C)c2cnc(Nc3ccc(C(=O)N[C@H]4CC[C@H](N5CCN(CC6CC6)CC5)CC4)cc3OC)nc2N1C(C)C [volasertib]
Summary of the method: as §1

[3] = compound: CCn1c(C(=O)N(C2CC2)C2CC2)cc2c3c(ncn3C)c(Nc3cc(C)n(C)n3)nc21
Summary of the method: as §1

[4] = compound: CCn1cc(-c2ccnc3[nH]c(-c4cccc(CN(C)C)c4)cc23)c(-c2ccc(NC(=O)N(C)C)cc2)n1
Summary of the method: as §1

[5] = compound: CN1CCC(CNc2ccc3ncc(-c4cccc(OC(F)(F)F)c4)n3n2)CC1
Summary of the method: as §1

saracatinib = compound: CN1CCN(CCOc2cc(OC3CCOCC3)c3c(Nc4c(Cl)ccc5c4OCO5)ncnc3c2)CC1 [saracatinib]
Summary of the method: as §1

sotrastaurin = compound: CN1CCN(c2nc(C3=C(c4c[nH]c5ccccc45)C(=O)NC3=O)c3ccccc3n2)CC1 [sotrastaurin]
Summary of the method: as §1

alvocidib = compound: CN1CC[C@H](c2c(O)cc(O)c3c(=O)cc(-c4ccccc4Cl)oc23)[C@H](O)C1 [alvocidib]
Summary of the method: as §1

Tubastatin A = compound: CN1CCc2c(c3ccccc3n2Cc2ccc(C(=O)NO)cc2)C1 [Tubastatin A]
Summary of the method: as §1

[6] = compound: CNC(=O)C1=CC=CC=C1NC2=NC(=NC=C2Cl)NC3=C(C=C(C=C3)N4CCOCC4)OC
Summary of the method: as §1

defactinib = compound: CNC(=O)c1ccc(Nc2ncc(C(F)(F)F)c(NCc3nccnc3N(C)S(C)(=O)=O)n2)cc1 [defactinib]
Summary of the method: as §1

[7] = compound: CNc1nc(-c2ccc3c(N)n[nH]c3c2)cc(N2C[C@@H](C(=O)NC3CCCCC3)CC[C@H]2C)n1
Summary of the method: as §1

encorafenib = compound: COC(=O)N[C@@H](C)CNc1nccc(-c2cn(C(C)C)nc2-c2cc(Cl)cc(NS(C)(=O)=O)c2F)n1 [encorafenib]
Summary of the method: as §1

[8] = compound: COC(=O)[C@H](CCSC)NC(=O)C1=C(C=C(C=C1)NC[C@H](CS)N)C2=CC=CC=C2
Summary of the method: as §1

alisertib = compound: COc1cc(Nc2ncc3c(n2)-c2ccc(Cl)cc2C(c2c(F)cccc2OC)=NC3)ccc1C(=O)O [alisertib]
Summary of the method: as §1

[9] = compound: COc1cc2nc(-c3cc(F)ccc3O)nc(N[C@@H]3CNC[C@H]3C(C)(C)O)c2cc1OC
Summary of the method: as §1

gefitinib = compound: COc1cc2ncnc(Nc3ccc(F)c(Cl)c3)c2cc1OCCCN1CCOCC1 [gefitinib]
Summary of the method: as §1

Chain of UniProt A4D1P6 (A4D1P6 whole entry, looked up): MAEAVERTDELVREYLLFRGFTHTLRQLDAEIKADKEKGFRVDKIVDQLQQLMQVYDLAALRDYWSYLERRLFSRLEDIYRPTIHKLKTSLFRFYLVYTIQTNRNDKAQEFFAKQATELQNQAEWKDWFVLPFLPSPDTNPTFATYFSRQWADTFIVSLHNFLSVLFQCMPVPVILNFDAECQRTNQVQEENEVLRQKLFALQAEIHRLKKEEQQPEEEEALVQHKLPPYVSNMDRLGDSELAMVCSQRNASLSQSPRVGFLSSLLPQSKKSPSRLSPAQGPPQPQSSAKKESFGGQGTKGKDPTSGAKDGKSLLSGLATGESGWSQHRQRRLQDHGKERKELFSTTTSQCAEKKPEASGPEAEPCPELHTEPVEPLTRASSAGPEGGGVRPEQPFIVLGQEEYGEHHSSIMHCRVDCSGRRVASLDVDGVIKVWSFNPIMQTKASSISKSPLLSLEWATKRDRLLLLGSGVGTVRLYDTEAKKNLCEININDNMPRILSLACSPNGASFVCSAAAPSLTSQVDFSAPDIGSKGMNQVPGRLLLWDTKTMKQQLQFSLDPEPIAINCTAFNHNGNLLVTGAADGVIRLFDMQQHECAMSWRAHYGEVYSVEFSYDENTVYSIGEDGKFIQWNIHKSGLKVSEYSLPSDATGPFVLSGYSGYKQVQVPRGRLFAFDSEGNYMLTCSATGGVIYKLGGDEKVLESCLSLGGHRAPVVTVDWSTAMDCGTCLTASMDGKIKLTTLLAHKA
Chain of UniProt Q9NQW7 (Q9NQW7 whole entry, looked up): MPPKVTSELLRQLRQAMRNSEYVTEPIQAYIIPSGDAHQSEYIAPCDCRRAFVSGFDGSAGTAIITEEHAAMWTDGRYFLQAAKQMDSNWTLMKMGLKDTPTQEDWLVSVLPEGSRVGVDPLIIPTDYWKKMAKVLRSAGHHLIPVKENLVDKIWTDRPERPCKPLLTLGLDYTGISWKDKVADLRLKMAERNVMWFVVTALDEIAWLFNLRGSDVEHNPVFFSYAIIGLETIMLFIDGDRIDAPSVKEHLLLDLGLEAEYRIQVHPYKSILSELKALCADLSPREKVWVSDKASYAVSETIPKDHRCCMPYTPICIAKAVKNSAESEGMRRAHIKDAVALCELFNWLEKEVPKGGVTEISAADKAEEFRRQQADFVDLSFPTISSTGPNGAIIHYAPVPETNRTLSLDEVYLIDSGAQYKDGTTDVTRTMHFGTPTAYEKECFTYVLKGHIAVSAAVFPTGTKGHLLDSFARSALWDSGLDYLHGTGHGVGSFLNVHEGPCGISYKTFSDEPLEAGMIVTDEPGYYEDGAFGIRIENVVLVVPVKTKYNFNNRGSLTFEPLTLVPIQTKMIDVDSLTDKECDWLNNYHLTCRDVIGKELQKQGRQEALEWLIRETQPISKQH
Chain of UniProt Q9Y4P8 (Q9Y4P8 whole entry, looked up): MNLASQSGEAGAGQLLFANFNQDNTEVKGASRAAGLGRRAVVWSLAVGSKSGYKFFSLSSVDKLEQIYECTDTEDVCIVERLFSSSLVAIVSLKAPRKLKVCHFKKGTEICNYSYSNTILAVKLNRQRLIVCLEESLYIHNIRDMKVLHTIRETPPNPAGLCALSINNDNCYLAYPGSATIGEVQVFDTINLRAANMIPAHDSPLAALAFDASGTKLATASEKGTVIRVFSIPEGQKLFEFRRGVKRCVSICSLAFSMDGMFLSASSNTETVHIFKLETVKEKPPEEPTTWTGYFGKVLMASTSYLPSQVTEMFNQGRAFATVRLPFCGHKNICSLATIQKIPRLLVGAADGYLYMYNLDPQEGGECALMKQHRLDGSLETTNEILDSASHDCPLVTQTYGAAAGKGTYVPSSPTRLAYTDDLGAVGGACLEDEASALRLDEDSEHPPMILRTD
Chain of UniProt O43592 (O43592 whole entry, looked up): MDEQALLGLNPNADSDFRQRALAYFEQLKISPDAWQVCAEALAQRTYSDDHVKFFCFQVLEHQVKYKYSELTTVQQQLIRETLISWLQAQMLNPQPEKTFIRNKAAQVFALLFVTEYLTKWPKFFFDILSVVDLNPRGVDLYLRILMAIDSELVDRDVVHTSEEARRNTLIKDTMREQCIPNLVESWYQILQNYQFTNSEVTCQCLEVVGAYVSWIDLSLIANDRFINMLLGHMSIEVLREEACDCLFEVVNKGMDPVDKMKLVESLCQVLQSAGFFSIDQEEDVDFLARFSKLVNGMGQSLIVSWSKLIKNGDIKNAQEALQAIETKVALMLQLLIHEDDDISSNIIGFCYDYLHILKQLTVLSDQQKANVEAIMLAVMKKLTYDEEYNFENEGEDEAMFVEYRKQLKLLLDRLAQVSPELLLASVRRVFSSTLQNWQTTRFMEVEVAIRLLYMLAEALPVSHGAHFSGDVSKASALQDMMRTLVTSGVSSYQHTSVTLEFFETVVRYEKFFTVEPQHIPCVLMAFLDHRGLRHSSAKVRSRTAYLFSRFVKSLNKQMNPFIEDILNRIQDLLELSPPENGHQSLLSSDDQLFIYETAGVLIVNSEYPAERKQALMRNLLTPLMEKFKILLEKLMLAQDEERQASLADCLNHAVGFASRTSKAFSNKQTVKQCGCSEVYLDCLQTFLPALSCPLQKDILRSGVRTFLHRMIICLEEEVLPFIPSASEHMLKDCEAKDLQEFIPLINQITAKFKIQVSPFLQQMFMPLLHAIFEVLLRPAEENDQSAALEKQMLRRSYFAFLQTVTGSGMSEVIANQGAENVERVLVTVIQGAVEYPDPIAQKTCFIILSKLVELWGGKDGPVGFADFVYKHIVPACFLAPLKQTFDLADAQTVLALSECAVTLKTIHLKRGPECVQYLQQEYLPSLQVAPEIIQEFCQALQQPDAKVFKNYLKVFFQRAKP
Chain of UniProt Q96S55 (Q96S55 whole entry, looked up): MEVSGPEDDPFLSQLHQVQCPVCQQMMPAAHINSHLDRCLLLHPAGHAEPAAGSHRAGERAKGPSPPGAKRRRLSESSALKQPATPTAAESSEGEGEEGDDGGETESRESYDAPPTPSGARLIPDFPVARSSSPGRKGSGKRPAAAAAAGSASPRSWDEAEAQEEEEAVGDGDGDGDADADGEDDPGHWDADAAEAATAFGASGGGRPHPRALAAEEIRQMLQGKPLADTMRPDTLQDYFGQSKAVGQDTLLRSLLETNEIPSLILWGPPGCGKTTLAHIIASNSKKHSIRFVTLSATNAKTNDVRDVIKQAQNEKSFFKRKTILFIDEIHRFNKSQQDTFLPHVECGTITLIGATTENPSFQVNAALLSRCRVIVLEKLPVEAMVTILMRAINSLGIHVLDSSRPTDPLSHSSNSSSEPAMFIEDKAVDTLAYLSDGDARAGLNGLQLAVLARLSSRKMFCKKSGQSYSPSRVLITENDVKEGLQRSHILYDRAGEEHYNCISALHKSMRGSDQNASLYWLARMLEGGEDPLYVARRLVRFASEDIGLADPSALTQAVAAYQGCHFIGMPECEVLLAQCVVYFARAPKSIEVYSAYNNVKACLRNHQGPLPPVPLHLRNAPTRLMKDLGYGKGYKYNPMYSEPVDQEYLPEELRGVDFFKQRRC
Chain of UniProt Q9UKY1 (Q9UKY1 whole entry, looked up): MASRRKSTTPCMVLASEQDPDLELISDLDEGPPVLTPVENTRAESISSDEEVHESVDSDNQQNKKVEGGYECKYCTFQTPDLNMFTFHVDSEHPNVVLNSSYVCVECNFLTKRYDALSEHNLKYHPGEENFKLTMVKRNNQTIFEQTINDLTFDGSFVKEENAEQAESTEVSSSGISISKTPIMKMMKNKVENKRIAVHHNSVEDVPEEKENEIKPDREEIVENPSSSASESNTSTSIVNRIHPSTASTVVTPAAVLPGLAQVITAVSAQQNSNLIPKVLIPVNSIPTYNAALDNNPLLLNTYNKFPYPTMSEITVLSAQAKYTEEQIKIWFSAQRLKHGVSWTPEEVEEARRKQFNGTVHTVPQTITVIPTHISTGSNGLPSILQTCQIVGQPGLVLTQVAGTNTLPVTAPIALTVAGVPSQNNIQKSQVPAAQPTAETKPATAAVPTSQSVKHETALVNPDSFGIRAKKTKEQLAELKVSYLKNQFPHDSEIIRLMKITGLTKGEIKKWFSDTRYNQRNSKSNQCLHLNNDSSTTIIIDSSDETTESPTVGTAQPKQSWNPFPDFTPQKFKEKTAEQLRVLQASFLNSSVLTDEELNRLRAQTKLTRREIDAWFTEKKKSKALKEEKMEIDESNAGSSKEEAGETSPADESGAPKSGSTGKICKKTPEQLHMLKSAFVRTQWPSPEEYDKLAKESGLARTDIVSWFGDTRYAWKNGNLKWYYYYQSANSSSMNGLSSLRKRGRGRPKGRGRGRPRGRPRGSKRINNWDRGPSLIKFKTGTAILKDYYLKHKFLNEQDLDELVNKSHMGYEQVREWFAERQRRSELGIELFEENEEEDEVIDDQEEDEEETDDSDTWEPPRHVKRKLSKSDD
Chain of UniProt Q9NQZ2 (Q9NQZ2 whole entry, looked up): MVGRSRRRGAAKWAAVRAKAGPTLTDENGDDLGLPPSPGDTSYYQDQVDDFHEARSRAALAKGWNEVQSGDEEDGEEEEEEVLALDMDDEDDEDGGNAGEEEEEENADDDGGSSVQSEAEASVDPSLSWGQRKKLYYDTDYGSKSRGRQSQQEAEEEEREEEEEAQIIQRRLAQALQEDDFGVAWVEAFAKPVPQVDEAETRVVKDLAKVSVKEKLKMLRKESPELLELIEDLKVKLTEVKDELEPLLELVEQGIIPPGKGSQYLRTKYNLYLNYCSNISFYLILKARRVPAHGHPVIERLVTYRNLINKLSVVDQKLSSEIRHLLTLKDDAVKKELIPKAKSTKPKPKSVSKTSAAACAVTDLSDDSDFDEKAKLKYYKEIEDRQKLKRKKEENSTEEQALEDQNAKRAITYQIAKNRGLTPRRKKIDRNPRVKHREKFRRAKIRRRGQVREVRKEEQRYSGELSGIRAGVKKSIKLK

Target | log2 fold change (vemurafenib) | log2 fold change [1] | log2 fold change (barasertib) | log2 fold change [2] | log2 fold change (volasertib) | log2 fold change [3] | log2 fold change [4] | log2 fold change [5] | log2 fold change (saracatinib) | log2 fold change (sotrastaurin) | log2 fold change (alvocidib) | log2 fold change (Tubastatin A) | log2 fold change [6] | log2 fold change (defactinib) | log2 fold change [7] | log2 fold change (encorafenib) | log2 fold change [8] | log2 fold change (alisertib) | log2 fold change [9] | log2 fold change (gefitinib)
VPS18 (UniProt Q9P253) | 0.037 | 0.014 | 0 | 0 | -0.083 | 0.046 | -0.048 | -0.04 | -0.012 | 0.02 | -0.016 | -0.106 | 0.011 | -0.057 | -0.008 | 0.019 | -0.125 | 0.005 | -0.006 | 0.006
XPO5 (UniProt Q9HAV4) | -0.006 | 0.005 | 0.022 | -0.028 | -0.062 | 0.027 | -0.043 | -0.041 | 0.011 | 0.007 | 0.025 | -0.184 | -0.014 | -0.002 | -0.019 | 0.021 | 0.012 | -0.004 | 0 | 0.013
XPOT (UniProt O43592) | -0.023 | 0.014 | 0.011 | -0.097 | -0.047 | 0.036 | -0.065 | -0.001 | -0.005 | 0.002 | 0.004 | -0.133 | -0.004 | 0.011 | -0.042 | 0.005 | -0.094 | 0 | 0.005 | 0.01
WRNIP1 (UniProt Q96S55) | 0.036 | 0.042 | 0.064 | -0.114 | -0.128 | 0.014 | -0.026 | 0.03 | -0.006 | 0.042 | 0.005 | -0.229 | 0.01 | 0.01 | -0.044 | 0.024 | 0.222 (active) | -0.022 | -0.014 | 0.033
ZHX1 (UniProt Q9UKY1) | -0.058 | 0.057 | 0.059 | 0.144 | -0.079 | -0.056 | -0.603 (active) | 0.526 (active) | 0.011 | 0.029 | -0.231 | -0.194 | 0 | 0.034 | 0.251 | 0.041 | 0.044 | 0.013 | 0.042 | 0.012
WDR7 (UniProt Q9Y4E6) | -0.005 | -0.035 | -0.019 | -0.041 | -0.057 | 0.029 | -0.007 | 0.047 | -0.018 | 0.01 | -0.008 | 0.008 | 0 | -0.025 | 0.026 | 0.092 | -0.055 | -0.007 | -0.01 | -0.025
YTHDC2 (UniProt Q9H6S0) | 0.068 | 0.022 | 0.07 | -0.013 | -0.027 | 0.025 | 0.025 | 0.005 | 0.015 | 0.022 | 0.05 | -0.084 | 0.038 | 0.048 | -0.008 | 0.04 | 0.05 | -0.026 | -0.029 | -0.004
ZC3H11A (UniProt O75152) | 0.104 | 0.084 | 0.055 | 0.03 | -0.022 | 0 | 0.283 | -0.182 | -0.016 | 0.013 | 0.098 | -0.077 | 0.076 | -0.066 | -0.023 | 0.045 | 0.078 | 0.019 | 0.09 | 0.034
XPNPEP1 isoform 3 (UniProt Q9NQW7) | 0.001 | 0.015 | 0.008 | -0.044 | -0.054 | 0.014 | -0.022 | 0.019 | -0.001 | -0.016 | -0.018 | 0.011 | 0.029 | -0.001 | -0.045 | 0.001 | 0.613 (active) | -0.002 | 0.002 | 0.002
VPS13C (UniProt Q709C8) | 0.018 | 0.028 | 0.12 | 0.112 | -0.017 | -0.01 | 0 | 0.02 | 0.028 | 0.026 | 0.008 | 0.034 | 0.002 | 0.014 | 0.023 | 0.192 | -0.131 | 0.111 | 0.157 | 0.131
ZZEF1 (UniProt O43149) | -0.013 | 0.012 | 0.051 | -0.015 | -0.028 | -0.006 | -0.116 | 0.029 | 0.036 | 0.01 | 0.005 | -0.025 | 0.017 | -0.022 | 0.017 | 0.022 | 0.065 | -0.022 | 0.007 | 0.008
WDR91 (UniProt A4D1P6) | -0.096 | 0.028 | 0.046 | -0.043 | -0.023 | 0.055 | -0.01 | 0.041 | 0.067 | 0.019 | -0.018 | -0.097 | 0.017 | -0.003 | -0.056 | 0.026 | 0.1 | 0.013 | -0.007 | -0.004
WIPI2 (UniProt Q9Y4P8) | -0.028 | 0.012 | -0.06 | -0.073 | -0.022 | 0.002 | -0.108 | 0.09 | 0.01 | -0.002 | -0.036 | 0.005 | -0.007 | 0.036 | -0.051 | 0.029 | 0.049 | -0.033 | -0.012 | -0.027
VANGL1 (UniProt Q8TAA9) | -0.075 | 0.023 | 0.101 | 0.004 | -0.009 | 0.105 | -0.088 | 0.058 | 0.044 | 0.125 | 0.005 | 0.088 | -0.054 | 0.078 | 0.054 | -0.011 | -0.072 | -0.023 | -0.071 | 0.011
UTP3 (UniProt Q9NQZ2) | 0.004 | 0.012 | 0.058 | -0.009 | -0.011 | -0.047 | 0 | -0.02 | 0.011 | 0.05 | 0.04 | -0.022 | -0.047 | 0.151 | 0.089 | 0.05 | 0.005 | -0.042 | -0.002 | -0.017
USP10 isoform 2 (UniProt Q14694) | 0.021 | 0.013 | 0.002 | -0.005 | -0.039 | 0.013 | -0.079 | 0 | 0.005 | 0.008 | 0.006 | -0.118 | 0.015 | 0.017 | 0.021 | 0.019 | 0.04 | 0.012 | -0.009 | -0.018
